As a reminder, the inhibition is the share of the control response that was lost under treatment.

The structures appear in SMILES notation. Values without a mark were called inactive. No rule for the calls is given here.

In this assay the target is Pantothenate synthetase (Mycobacterium tuberculosis (strain ATCC 25618 / H37Rv)) (UniProt P9WIL5). As to the kind of experiment: Coupled enzyme confirmation of inhibitors against recombinant Mtb PanC (AID 375).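 Also: 0% = full reaction with vehicle and 100% = no enzyme background.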 Conditions: coupled enzyme assay; at 10 µM, stronger effect = higher value.
Pantothenate synthetase (Mycobacterium tuberculosis (strain ATCC 25618 / H37Rv)), sequence (P9WIL5 whole entry, looked up): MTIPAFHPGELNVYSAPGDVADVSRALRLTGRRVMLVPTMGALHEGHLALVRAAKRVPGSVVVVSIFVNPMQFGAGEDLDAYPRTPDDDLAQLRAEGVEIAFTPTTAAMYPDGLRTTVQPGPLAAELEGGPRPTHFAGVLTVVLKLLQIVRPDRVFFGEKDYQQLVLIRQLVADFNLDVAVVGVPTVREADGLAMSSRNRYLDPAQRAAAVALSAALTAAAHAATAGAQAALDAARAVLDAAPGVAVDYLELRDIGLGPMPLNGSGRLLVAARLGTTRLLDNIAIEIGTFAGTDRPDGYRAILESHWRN
As to `Cc1nc2ccc(NC(=O)N3CCSCC3)cc2s1`, the inhibition was 1%.
In the case of `O=C(Nc1nccs1)c1ccc(COc2ccccc2Br)o1`, the inhibition is 0%.
Regarding `Cc1cc(=O)[nH]c(SCC(=O)NCc2ccco2)n1`, the inhibition was 0%.
Take `O=C(CSc1ncnc2c1cnn2-c1ccccc1)Nc1ccccc1`: the inhibition is 5%.
Take `CCn1cnc2cc(NCc3cccc(OC)c3O)ccc21`: the inhibition was 12%.
For `CCOc1ccccc1OCC(=O)Nc1nnc(COC)s1`, the inhibition is 4%.
For `COc1ccc(CCN(Cc2cc3cccc(C)c3[nH]c2=O)C(=O)N2CCCC2)cc1OC`, the inhibition was 0%.
Take `Nc1nnc(-c2cccc(Cl)c2Cl)c(N)n1`: the inhibition is 2%.
Take `CC1CC(NC(=O)c2cnc3n(c2=O)CCS3)CC(C)(C)C1` (stereo not drawn): the inhibition was 5%.
Consider `CC(=O)c1ccc(NC(=O)C2CCN(S(=O)(=O)c3cccc4cccnc34)CC2)cc1`, for which the inhibition is 4%.
For the compound `CC(=O)Nc1ccc(S(=O)(=O)Nc2nc3ccccc3nc2N2CCCC2)cc1`, the inhibition was 8%.
Take `CCn1c(SCC(=O)Nc2ccccc2F)nc2c(c1=O)SC(C)C2` (stereo not drawn): the inhibition was 0%.
The same measure for `CCN(CC)CCN1C(=O)c2oc3ccc(F)cc3c(=O)c2C1c1ccncc1` (stereo not drawn): 0%; for `CCOC(=O)Cc1csc(NC(=O)CSc2nnc(C)n2C)n1`: 0%.
In the case of `CC1CCCc2sc3nc(NCc4ccco4)n4ncnc4c3c21` (stereo not drawn), the inhibition is 0%.
For the compound `COc1ccc(N2C(=O)CC(N3CCN(c4ccccc4F)CC3)C2=O)cc1` (stereo not drawn), the inhibition is 0%.
As to `CC(=O)NS(=O)(=O)c1ccc(N)cc1`, the inhibition was 2%.
Turning to `CN(C)C(=O)C12CCC(C)(c3nc4ccccc4nc31)C2(C)C` (stereo not drawn), the inhibition was 4%.

The values above are taken from PubChem BioAssay.
